# Positions count from the first letter of the chain named.
# Assays:
# Experiment in all cases: PBM; 200 nM protein, PBS
# Settings in all cases: dsDNA, one strand shown
# CRX [1] = target: CRX (Homo sapiens, UniProt O43186 26-111)
# PRRX1 [2] = target: PRRX1 (Homo sapiens, UniProt P54821 80-166, F113S)
# NKX2-6 [3] = target: T1, NKX2-6 (Homo sapiens, UniProt A6NCS4 118-204, R150C)
# T1 sequence: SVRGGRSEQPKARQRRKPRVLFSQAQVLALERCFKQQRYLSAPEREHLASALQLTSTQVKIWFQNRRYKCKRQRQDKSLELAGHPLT
# CRX [4] = target: CRX (Homo sapiens, UniProt O43186 26-111, E42D)
# ALX1 [5] = target: ALX1 (Homo sapiens, UniProt Q15699 118-204, L144V)
# NKX2-6 [6] = target: T2, NKX2-6 (Homo sapiens, UniProt A6NCS4 118-204)
# T2 sequence: T1 sequence with C33R
# ALX1 [7] = target: ALX1 (Homo sapiens, UniProt Q15699 118-204, L144R)
# PROP1 [8] = target: PROP1 (Homo sapiens, UniProt O75360 56-141)
# PROP1 [9] = target: PROP1 (Homo sapiens, UniProt O75360 56-141, R99H)
# VAX1 [10] = target: VAX1 (Homo sapiens, UniProt Q5SQQ9 86-172)
# NKX2-6 [11] = target: T3, NKX2-6 (Homo sapiens, UniProt A6NCS4 118-204, F151L)
# T3 sequence: T1 sequence with C33R, F34L
# PROP1 [12] = target: PROP1 (Homo sapiens, UniProt O75360 56-141, F88S)
# VAX1 [13] = target: VAX1 (Homo sapiens, UniProt Q5SQQ9 86-172, T142I)
# CRX [14] = target: CRX (Homo sapiens, UniProt O43186 26-111, R41L)
# ALX1 [15] = target: ALX1 (Homo sapiens, UniProt Q15699 118-204)
# PRRX1 [16] = target: PRRX1 (Homo sapiens, UniProt P54821 80-166)
# VAX1 [17] = target: VAX1 (Homo sapiens, UniProt Q5SQQ9 86-172, K157R)
# HOXB6 [18] = target: HOXB6 (Homo sapiens, UniProt P17509 132-218, K202E)
# HOXA2 [19] = target: HOXA2 (Homo sapiens, UniProt O43364 129-215, R185T)
# PITX2 = PITX2 (Homo sapiens, UniProt Q99697 72-157)
# HOXA2 [20] = target: HOXA2 (Homo sapiens, UniProt O43364 129-215, R185K)
# HOXA2 [21] = target: HOXA2 (Homo sapiens, UniProt O43364 129-215, Y150S)
# HOXA2 [22] = target: HOXA2 (Homo sapiens, UniProt O43364 129-215)
# HOXB6 [23] = target: HOXB6 (Homo sapiens, UniProt P17509 132-218)
# MSX2 [24] = target: MSX2 (Homo sapiens, UniProt P35548 130-214, R199I)
# MSX2 [25] = target: MSX2 (Homo sapiens, UniProt P35548 130-214)
# MSX2 [26] = target: MSX2 (Homo sapiens, UniProt P35548 130-214, F161Y)
# HOXA7 [27] = target: HOXA7 (Homo sapiens, UniProt P31268 116-202)
# HOXA7 [28] = target: HOXA7 (Homo sapiens, UniProt P31268 116-202, W177C)
# PAX4 [29] = target: T4, PAX4 (Homo sapiens, UniProt O43316 9-242, R200K)
# T4 sequence: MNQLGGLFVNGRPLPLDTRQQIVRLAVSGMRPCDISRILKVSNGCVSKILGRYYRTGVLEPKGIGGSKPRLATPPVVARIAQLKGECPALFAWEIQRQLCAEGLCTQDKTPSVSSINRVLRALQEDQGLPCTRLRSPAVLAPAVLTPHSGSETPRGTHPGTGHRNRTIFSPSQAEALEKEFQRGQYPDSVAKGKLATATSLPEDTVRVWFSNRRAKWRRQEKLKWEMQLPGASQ
# PAX4 [30] = target: T5, PAX4 (Homo sapiens, UniProt O43316 9-242, F177Y)
# T5 sequence: T4 sequence with F169Y, K192R
# PAX4 [31] = target: T6, PAX4 (Homo sapiens, UniProt O43316 9-242)
# T6 sequence: T4 sequence with K192R
# PAX4 [32] = target: T7, PAX4 (Homo sapiens, UniProt O43316 9-242, R200Q)
# T7 sequence: T4 sequence with K192Q
# PAX4 [33] = target: T8, PAX4 (Homo sapiens, UniProt O43316 9-242, F177V)
# T8 sequence: T4 sequence with F169V, K192R
# PAX4 [34] = target: T9, PAX4 (Homo sapiens, UniProt O43316 9-242, R227W)
# T9 sequence: T4 sequence with K192R, R219W
# Chain of CRX (Homo sapiens, UniProt O43186 26-111) (O43186 26-111): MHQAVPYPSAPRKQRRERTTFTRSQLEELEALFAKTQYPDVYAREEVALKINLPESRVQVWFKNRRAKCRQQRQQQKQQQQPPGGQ
# Chain of CRX (Homo sapiens, UniProt O43186 26-111, E42D) (O43186 26-111 E42D): as the sequence (O43186 26-111) above, with E17D counted along it
# Chain of CRX (Homo sapiens, UniProt O43186 26-111, R41L) (O43186 26-111 R41L): as the sequence (O43186 26-111) above, with R16L counted along it
# Chain of PROP1 (Homo sapiens, UniProt O75360 56-141, R99H) (O75360 56-141 R99H): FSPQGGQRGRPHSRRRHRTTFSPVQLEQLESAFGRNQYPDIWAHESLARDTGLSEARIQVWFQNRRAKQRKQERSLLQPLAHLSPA
# Chain of PROP1 (Homo sapiens, UniProt O75360 56-141, F88S) (O75360 56-141 F88S): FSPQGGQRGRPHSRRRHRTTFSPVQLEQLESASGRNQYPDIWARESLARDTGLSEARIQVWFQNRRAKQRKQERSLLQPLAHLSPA
# Chain of PRRX1 (Homo sapiens, UniProt P54821 80-166) (P54821 80-166): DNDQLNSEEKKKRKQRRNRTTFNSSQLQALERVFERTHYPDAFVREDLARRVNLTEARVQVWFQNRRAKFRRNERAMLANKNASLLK
# Chain of PRRX1 (Homo sapiens, UniProt P54821 80-166, F113S) (P54821 80-166 F113S): as the sequence (P54821 80-166) above, with F34S counted along it
# Chain of HOXB6 (Homo sapiens, UniProt P17509 132-218) (P17509 132-218): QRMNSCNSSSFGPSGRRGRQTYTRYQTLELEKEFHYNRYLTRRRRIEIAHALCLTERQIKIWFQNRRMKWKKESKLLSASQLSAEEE
# Chain of VAX1 (Homo sapiens, UniProt Q5SQQ9 86-172, K157R) (Q5SQQ9 86-172 K157R): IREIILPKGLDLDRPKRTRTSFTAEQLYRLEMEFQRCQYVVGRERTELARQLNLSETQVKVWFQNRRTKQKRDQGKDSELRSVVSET
# Chain of VAX1 (Homo sapiens, UniProt Q5SQQ9 86-172, T142I) (Q5SQQ9 86-172 T142I): as the sequence (Q5SQQ9 86-172 K157R) above, with T57I, R72K counted along it
# Chain of HOXB6 (Homo sapiens, UniProt P17509 132-218, K202E) (P17509 132-218 K202E): as the sequence (P17509 132-218) above, with K71E counted along it
# Chain of VAX1 (Homo sapiens, UniProt Q5SQQ9 86-172) (Q5SQQ9 86-172): as the sequence (Q5SQQ9 86-172 K157R) above, with R72K counted along it
# Chain of PROP1 (Homo sapiens, UniProt O75360 56-141) (O75360 56-141): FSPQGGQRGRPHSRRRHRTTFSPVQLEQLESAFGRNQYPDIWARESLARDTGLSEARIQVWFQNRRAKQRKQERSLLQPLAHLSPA
# Chain of HOXA2 (Homo sapiens, UniProt O43364 129-215, Y150S) (O43364 129-215 Y150S): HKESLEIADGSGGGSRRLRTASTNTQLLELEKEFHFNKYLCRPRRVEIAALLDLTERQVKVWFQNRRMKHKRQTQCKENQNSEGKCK
# Chain of ALX1 (Homo sapiens, UniProt Q15699 118-204) (Q15699 118-204): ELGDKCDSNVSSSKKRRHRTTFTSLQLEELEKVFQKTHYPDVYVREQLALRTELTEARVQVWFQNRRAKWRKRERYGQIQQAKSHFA
# Chain of HOXA2 (Homo sapiens, UniProt O43364 129-215, R185K) (O43364 129-215 R185K): as the sequence (O43364 129-215 Y150S) above, with S22Y, R57K counted along it
# Chain of HOXA2 (Homo sapiens, UniProt O43364 129-215, R185T) (O43364 129-215 R185T): as the sequence (O43364 129-215 Y150S) above, with S22Y, R57T counted along it
# Chain of ALX1 (Homo sapiens, UniProt Q15699 118-204, L144V) (Q15699 118-204 L144V): as the sequence (Q15699 118-204) above, with L27V counted along it
# Chain of MSX2 (Homo sapiens, UniProt P35548 130-214, R199I) (P35548 130-214 R199I): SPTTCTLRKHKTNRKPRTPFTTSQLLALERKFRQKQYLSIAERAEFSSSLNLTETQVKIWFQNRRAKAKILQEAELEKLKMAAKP
# Chain of MSX2 (Homo sapiens, UniProt P35548 130-214) (P35548 130-214): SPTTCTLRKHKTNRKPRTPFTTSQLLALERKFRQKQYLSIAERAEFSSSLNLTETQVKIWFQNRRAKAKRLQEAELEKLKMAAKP
# Chain of ALX1 (Homo sapiens, UniProt Q15699 118-204, L144R) (Q15699 118-204 L144R): as the sequence (Q15699 118-204) above, with L27R counted along it
# Chain of HOXA2 (Homo sapiens, UniProt O43364 129-215) (O43364 129-215): as the sequence (O43364 129-215 Y150S) above, with S22Y counted along it
# Chain of MSX2 (Homo sapiens, UniProt P35548 130-214, F161Y) (P35548 130-214 F161Y): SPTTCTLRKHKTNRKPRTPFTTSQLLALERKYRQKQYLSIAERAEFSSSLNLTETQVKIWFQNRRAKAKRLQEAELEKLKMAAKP
# Chain of HOXA7 (Homo sapiens, UniProt P31268 116-202, W177C) (P31268 116-202 W177C): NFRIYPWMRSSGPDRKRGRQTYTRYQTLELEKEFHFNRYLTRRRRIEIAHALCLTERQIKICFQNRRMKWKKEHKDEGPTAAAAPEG
# Chain of HOXA7 (Homo sapiens, UniProt P31268 116-202) (P31268 116-202): as the sequence (P31268 116-202 W177C) above, with C62W counted along it
sequence,measurement,setting,value
CACCACGC,binding signal,CRX [1],"8.26 upbm affinity estimate (log intensity, higher = more binding, comparable within an allelic series)"
same,binding signal,PRRX1 [2],"9.44 upbm affinity estimate (log intensity, higher = more binding, comparable within an allelic series)"
same,binding signal,NKX2-6 [3],"9.32 upbm affinity estimate (log intensity, higher = more binding, comparable within an allelic series)"
same,binding signal,CRX [4],"8.36 upbm affinity estimate (log intensity, higher = more binding, comparable within an allelic series)"
same,binding signal,ALX1 [5],"6.3 upbm affinity estimate (log intensity, higher = more binding, comparable within an allelic series)"
same,binding signal,NKX2-6 [6],"9.32 upbm affinity estimate (log intensity, higher = more binding, comparable within an allelic series)"
same,binding signal,ALX1 [7],"6.36 upbm affinity estimate (log intensity, higher = more binding, comparable within an allelic series)"
same,binding signal,PROP1 [8],"6.81 upbm affinity estimate (log intensity, higher = more binding, comparable within an allelic series)"
same,binding signal,PROP1 [9],"6.8 upbm affinity estimate (log intensity, higher = more binding, comparable within an allelic series)"
same,binding signal,VAX1 [10],"7.04 upbm affinity estimate (log intensity, higher = more binding, comparable within an allelic series)"
same,binding signal,NKX2-6 [11],"9.49 upbm affinity estimate (log intensity, higher = more binding, comparable within an allelic series)"
same,binding signal,PROP1 [12],"6.67 upbm affinity estimate (log intensity, higher = more binding, comparable within an allelic series)"
same,binding signal,VAX1 [13],"7.3 upbm affinity estimate (log intensity, higher = more binding, comparable within an allelic series)"
same,binding signal,CRX [14],"8.34 upbm affinity estimate (log intensity, higher = more binding, comparable within an allelic series)"
same,binding signal,ALX1 [15],"6.37 upbm affinity estimate (log intensity, higher = more binding, comparable within an allelic series)"
same,binding signal,PRRX1 [16],"9.04 upbm affinity estimate (log intensity, higher = more binding, comparable within an allelic series)"
same,binding signal,VAX1 [17],"7.04 upbm affinity estimate (log intensity, higher = more binding, comparable within an allelic series)"
GGACCGCC,binding signal,CRX [1],"8.02 upbm affinity estimate (log intensity, higher = more binding, comparable within an allelic series)"
same,binding signal,PRRX1 [2],"9.27 upbm affinity estimate (log intensity, higher = more binding, comparable within an allelic series)"
same,binding signal,HOXB6 [18],"8.98 upbm affinity estimate (log intensity, higher = more binding, comparable within an allelic series)"
same,binding signal,HOXA2 [19],"7.28 upbm affinity estimate (log intensity, higher = more binding, comparable within an allelic series)"
same,binding signal,CRX [4],"8.13 upbm affinity estimate (log intensity, higher = more binding, comparable within an allelic series)"
same,binding signal,PITX2,"7.63 upbm affinity estimate (log intensity, higher = more binding, comparable within an allelic series)"
same,binding signal,HOXA2 [20],"10.2 upbm affinity estimate (log intensity, higher = more binding, comparable within an allelic series)"
same,binding signal,HOXA2 [21],"10.4 upbm affinity estimate (log intensity, higher = more binding, comparable within an allelic series)"
same,binding signal,CRX [14],"8.16 upbm affinity estimate (log intensity, higher = more binding, comparable within an allelic series)"
same,binding signal,PRRX1 [16],"9.42 upbm affinity estimate (log intensity, higher = more binding, comparable within an allelic series)"
same,binding signal,HOXA2 [22],"7.23 upbm affinity estimate (log intensity, higher = more binding, comparable within an allelic series)"
same,binding signal,HOXB6 [23],"9.08 upbm affinity estimate (log intensity, higher = more binding, comparable within an allelic series)"
AGCTCAGC,binding signal,CRX [1],"9.88 upbm affinity estimate (log intensity, higher = more binding, comparable within an allelic series)"
same,binding signal,CRX [4],"9.76 upbm affinity estimate (log intensity, higher = more binding, comparable within an allelic series)"
GTGCCACA,binding signal,CRX [1],"8.41 upbm affinity estimate (log intensity, higher = more binding, comparable within an allelic series)"
same,binding signal,CRX [4],"8.34 upbm affinity estimate (log intensity, higher = more binding, comparable within an allelic series)"
same,binding signal,MSX2 [24],"9.58 upbm affinity estimate (log intensity, higher = more binding, comparable within an allelic series)"
same,binding signal,MSX2 [25],"9.65 upbm affinity estimate (log intensity, higher = more binding, comparable within an allelic series)"
same,binding signal,PROP1 [8],"6.66 upbm affinity estimate (log intensity, higher = more binding, comparable within an allelic series)"
same,binding signal,PROP1 [9],"6.7 upbm affinity estimate (log intensity, higher = more binding, comparable within an allelic series)"
same,binding signal,VAX1 [10],"7.16 upbm affinity estimate (log intensity, higher = more binding, comparable within an allelic series)"
same,binding signal,PROP1 [12],"6.8 upbm affinity estimate (log intensity, higher = more binding, comparable within an allelic series)"
same,binding signal,MSX2 [26],"9.56 upbm affinity estimate (log intensity, higher = more binding, comparable within an allelic series)"
same,binding signal,VAX1 [13],"7.19 upbm affinity estimate (log intensity, higher = more binding, comparable within an allelic series)"
same,binding signal,CRX [14],"8.33 upbm affinity estimate (log intensity, higher = more binding, comparable within an allelic series)"
same,binding signal,VAX1 [17],"7.08 upbm affinity estimate (log intensity, higher = more binding, comparable within an allelic series)"
GGGACCCC,binding signal,CRX [1],"8.14 upbm affinity estimate (log intensity, higher = more binding, comparable within an allelic series)"
same,binding signal,HOXB6 [18],"8.9 upbm affinity estimate (log intensity, higher = more binding, comparable within an allelic series)"
same,binding signal,CRX [4],"8.1 upbm affinity estimate (log intensity, higher = more binding, comparable within an allelic series)"
same,binding signal,CRX [14],"8.05 upbm affinity estimate (log intensity, higher = more binding, comparable within an allelic series)"
same,binding signal,HOXB6 [23],"9.08 upbm affinity estimate (log intensity, higher = more binding, comparable within an allelic series)"
TGCGATAA,binding signal,CRX [1],"10.9 upbm affinity estimate (log intensity, higher = more binding, comparable within an allelic series)"
same,binding signal,HOXA7 [27],"9.91 upbm affinity estimate (log intensity, higher = more binding, comparable within an allelic series)"
same,binding signal,CRX [4],"10.5 upbm affinity estimate (log intensity, higher = more binding, comparable within an allelic series)"
same,binding signal,HOXA7 [28],"8.8 upbm affinity estimate (log intensity, higher = more binding, comparable within an allelic series)"
same,binding signal,CRX [14],"10.4 upbm affinity estimate (log intensity, higher = more binding, comparable within an allelic series)"
ATTAATCC,binding signal,CRX [1],"13.5 upbm affinity estimate (log intensity, higher = more binding, comparable within an allelic series)"
same,binding signal,PAX4 [29],"11.6 upbm affinity estimate (log intensity, higher = more binding, comparable within an allelic series)"
same,binding signal,CRX [4],"13.6 upbm affinity estimate (log intensity, higher = more binding, comparable within an allelic series)"
same,binding signal,PITX2,"13.4 upbm affinity estimate (log intensity, higher = more binding, comparable within an allelic series)"
same,binding signal,PAX4 [30],"10.9 upbm affinity estimate (log intensity, higher = more binding, comparable within an allelic series)"
same,binding signal,CRX [14],"13.5 upbm affinity estimate (log intensity, higher = more binding, comparable within an allelic series)"
ACTATCCG,binding signal,CRX [1],"9.31 upbm affinity estimate (log intensity, higher = more binding, comparable within an allelic series)"
same,binding signal,CRX [4],"9.26 upbm affinity estimate (log intensity, higher = more binding, comparable within an allelic series)"
GATTAACA,binding signal,CRX [1],"12.9 upbm affinity estimate (log intensity, higher = more binding, comparable within an allelic series)"
same,binding signal,CRX [4],"12.5 upbm affinity estimate (log intensity, higher = more binding, comparable within an allelic series)"
CCGGTCCC,binding signal,CRX [1],"8.46 upbm affinity estimate (log intensity, higher = more binding, comparable within an allelic series)"
same,binding signal,PAX4 [29],"9.29 upbm affinity estimate (log intensity, higher = more binding, comparable within an allelic series)"
same,binding signal,PAX4 [31],"9.34 upbm affinity estimate (log intensity, higher = more binding, comparable within an allelic series)"
same,binding signal,CRX [4],"8.54 upbm affinity estimate (log intensity, higher = more binding, comparable within an allelic series)"
same,binding signal,NKX2-6 [6],"9.32 upbm affinity estimate (log intensity, higher = more binding, comparable within an allelic series)"
same,binding signal,PAX4 [32],"9.4 upbm affinity estimate (log intensity, higher = more binding, comparable within an allelic series)"
same,binding signal,PAX4 [33],"9.28 upbm affinity estimate (log intensity, higher = more binding, comparable within an allelic series)"
same,binding signal,PAX4 [30],"9.27 upbm affinity estimate (log intensity, higher = more binding, comparable within an allelic series)"
same,binding signal,NKX2-6 [11],"9.15 upbm affinity estimate (log intensity, higher = more binding, comparable within an allelic series)"
same,binding signal,PAX4 [34],"9.3 upbm affinity estimate (log intensity, higher = more binding, comparable within an allelic series)"
same,binding signal,CRX [14],"8.54 upbm affinity estimate (log intensity, higher = more binding, comparable within an allelic series)"

# Source: article PMC11006913
